From ChEMBL document CHEMBL1961873, “Compounds: GSK PKIS; Assays: Nanosyn kinase panel” (2012)

What was measured:
[1] = molecular target: T1, Inhibitor of nuclear factor kappa-B kinase subunit epsilon (Homo sapiens) (UniProt Q14164); settings: at 1 µM;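 also: reported values are averaged percent inhibition figures against human IKKε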
T1 sequence (whole entry): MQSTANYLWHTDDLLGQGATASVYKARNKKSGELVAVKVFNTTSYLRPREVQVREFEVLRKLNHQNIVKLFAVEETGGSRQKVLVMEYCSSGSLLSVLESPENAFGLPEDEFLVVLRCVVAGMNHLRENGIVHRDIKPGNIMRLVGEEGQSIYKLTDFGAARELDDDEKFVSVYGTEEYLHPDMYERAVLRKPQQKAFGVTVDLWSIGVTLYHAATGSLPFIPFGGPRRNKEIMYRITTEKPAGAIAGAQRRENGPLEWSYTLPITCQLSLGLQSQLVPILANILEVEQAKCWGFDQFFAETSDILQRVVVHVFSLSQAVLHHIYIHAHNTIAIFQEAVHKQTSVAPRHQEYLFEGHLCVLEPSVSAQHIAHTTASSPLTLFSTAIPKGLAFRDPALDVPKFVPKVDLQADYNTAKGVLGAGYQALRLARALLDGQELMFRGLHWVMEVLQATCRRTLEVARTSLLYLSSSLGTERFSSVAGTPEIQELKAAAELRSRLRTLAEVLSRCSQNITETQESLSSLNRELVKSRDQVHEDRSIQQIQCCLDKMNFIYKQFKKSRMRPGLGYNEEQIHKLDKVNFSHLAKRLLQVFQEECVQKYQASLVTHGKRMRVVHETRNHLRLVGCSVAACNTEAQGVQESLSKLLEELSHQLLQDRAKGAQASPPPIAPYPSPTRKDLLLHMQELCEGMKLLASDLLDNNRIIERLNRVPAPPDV

[2] = molecular target: T2, Serine/threonine-protein kinase Nek1 (Homo sapiens) (UniProt Q96PY6); settings: at 0.1 µM
T2 sequence (whole entry): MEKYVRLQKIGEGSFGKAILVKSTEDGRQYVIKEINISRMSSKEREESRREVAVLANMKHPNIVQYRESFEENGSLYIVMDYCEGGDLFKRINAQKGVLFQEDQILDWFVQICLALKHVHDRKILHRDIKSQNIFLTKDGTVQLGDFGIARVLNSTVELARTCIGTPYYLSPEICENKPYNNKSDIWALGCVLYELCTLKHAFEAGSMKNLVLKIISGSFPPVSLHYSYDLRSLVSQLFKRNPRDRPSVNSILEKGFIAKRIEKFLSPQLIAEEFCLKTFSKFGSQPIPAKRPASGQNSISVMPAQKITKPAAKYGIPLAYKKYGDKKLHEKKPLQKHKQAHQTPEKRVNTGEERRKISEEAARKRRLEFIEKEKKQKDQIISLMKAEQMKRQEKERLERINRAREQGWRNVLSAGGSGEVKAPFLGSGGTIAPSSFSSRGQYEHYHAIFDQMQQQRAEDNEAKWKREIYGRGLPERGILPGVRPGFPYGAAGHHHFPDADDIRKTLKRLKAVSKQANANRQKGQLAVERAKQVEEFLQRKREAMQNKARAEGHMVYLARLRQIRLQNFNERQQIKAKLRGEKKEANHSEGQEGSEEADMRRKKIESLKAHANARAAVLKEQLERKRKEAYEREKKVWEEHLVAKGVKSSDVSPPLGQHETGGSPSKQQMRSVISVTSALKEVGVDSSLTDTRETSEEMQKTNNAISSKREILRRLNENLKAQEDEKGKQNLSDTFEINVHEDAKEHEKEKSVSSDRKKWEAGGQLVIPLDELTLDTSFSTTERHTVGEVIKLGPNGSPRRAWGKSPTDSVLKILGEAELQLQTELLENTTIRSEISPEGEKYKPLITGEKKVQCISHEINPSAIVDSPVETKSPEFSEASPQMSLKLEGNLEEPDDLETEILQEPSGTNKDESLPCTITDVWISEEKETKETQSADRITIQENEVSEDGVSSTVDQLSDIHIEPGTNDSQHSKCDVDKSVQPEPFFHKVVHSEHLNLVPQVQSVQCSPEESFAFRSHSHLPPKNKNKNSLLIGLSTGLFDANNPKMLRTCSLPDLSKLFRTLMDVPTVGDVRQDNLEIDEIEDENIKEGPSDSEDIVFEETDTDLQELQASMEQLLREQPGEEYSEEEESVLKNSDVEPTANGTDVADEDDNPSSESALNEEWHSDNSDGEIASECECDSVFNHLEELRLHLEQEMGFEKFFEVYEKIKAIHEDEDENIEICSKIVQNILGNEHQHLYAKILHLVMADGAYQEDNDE

[3] = molecular target: T2, Serine/threonine-protein kinase Nek1 (Homo sapiens); settings: at 1 µM
[4] = molecular target: T3, Serine/threonine-protein kinase Nek2 (Homo sapiens) (UniProt P51955); settings: at 0.1 µM
T3 sequence (whole entry): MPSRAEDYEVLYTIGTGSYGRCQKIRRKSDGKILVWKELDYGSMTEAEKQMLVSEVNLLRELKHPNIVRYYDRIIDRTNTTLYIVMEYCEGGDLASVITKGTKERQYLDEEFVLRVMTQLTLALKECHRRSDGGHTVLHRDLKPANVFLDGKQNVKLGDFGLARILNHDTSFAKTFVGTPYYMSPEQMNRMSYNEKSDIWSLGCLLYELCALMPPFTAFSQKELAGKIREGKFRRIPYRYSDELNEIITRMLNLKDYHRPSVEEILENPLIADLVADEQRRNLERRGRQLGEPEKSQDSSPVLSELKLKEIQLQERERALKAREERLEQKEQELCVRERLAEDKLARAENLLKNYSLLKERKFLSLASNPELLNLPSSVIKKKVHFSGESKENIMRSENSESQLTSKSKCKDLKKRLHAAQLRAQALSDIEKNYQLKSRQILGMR

[5] = molecular target: T3, Serine/threonine-protein kinase Nek2 (Homo sapiens); settings: at 1 µM
[6] = molecular target: Serine/threonine-protein kinase Nek6 (Homo sapiens) (UniProt Q9HC98); settings: at 0.1 µM
[7] = molecular target: Serine/threonine-protein kinase Nek6 (Homo sapiens) (UniProt Q9HC98); settings: at 1 µM
[8] = molecular target: Serine/threonine-protein kinase Nek7 (Homo sapiens) (UniProt Q8TDX7); settings: at 0.1 µM
[9] = molecular target: Serine/threonine-protein kinase Nek7 (Homo sapiens) (UniProt Q8TDX7); settings: at 1 µM
[10] = molecular target: T4, Serine/threonine-protein kinase Nek9 (Homo sapiens) (UniProt Q8TD19); settings: at 0.1 µM
T4 sequence (whole entry): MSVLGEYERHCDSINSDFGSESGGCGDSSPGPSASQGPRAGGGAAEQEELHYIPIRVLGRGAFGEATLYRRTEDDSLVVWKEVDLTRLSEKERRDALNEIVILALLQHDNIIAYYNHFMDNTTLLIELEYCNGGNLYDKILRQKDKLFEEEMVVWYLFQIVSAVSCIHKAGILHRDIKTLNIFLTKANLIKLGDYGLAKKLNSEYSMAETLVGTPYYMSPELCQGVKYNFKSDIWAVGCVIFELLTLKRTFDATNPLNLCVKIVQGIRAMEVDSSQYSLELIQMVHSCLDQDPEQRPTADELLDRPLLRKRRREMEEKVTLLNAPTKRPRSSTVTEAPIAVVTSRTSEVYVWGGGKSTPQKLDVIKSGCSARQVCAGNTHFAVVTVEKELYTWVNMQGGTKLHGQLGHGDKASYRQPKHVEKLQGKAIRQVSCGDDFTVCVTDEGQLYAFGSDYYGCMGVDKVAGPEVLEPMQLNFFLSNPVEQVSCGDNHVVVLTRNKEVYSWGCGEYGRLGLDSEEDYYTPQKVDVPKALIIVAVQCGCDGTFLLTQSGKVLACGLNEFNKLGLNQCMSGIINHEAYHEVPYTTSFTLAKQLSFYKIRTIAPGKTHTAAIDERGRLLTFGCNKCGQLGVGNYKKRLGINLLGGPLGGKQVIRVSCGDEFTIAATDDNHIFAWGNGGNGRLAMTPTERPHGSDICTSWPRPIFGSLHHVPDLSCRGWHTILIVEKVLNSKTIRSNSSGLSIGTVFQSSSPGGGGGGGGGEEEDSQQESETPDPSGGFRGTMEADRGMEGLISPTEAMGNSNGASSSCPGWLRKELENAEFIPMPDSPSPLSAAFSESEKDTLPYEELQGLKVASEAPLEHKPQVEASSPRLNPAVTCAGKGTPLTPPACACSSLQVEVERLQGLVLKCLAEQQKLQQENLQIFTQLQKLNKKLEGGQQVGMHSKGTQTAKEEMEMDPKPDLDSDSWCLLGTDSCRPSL

[11] = molecular target: T4, Serine/threonine-protein kinase Nek9 (Homo sapiens); settings: at 1 µM
[12] = molecular target: Serine/threonine-protein kinase PLK1 (Homo sapiens) (UniProt P53350); settings: at 0.1 µM
[13] = molecular target: Serine/threonine-protein kinase PLK1 (Homo sapiens) (UniProt P53350); settings: at 1 µM
[14] = molecular target: T5, Dual specificity protein kinase TTK (Homo sapiens) (UniProt P33981); settings: at 0.1 µM
T5 sequence (whole entry): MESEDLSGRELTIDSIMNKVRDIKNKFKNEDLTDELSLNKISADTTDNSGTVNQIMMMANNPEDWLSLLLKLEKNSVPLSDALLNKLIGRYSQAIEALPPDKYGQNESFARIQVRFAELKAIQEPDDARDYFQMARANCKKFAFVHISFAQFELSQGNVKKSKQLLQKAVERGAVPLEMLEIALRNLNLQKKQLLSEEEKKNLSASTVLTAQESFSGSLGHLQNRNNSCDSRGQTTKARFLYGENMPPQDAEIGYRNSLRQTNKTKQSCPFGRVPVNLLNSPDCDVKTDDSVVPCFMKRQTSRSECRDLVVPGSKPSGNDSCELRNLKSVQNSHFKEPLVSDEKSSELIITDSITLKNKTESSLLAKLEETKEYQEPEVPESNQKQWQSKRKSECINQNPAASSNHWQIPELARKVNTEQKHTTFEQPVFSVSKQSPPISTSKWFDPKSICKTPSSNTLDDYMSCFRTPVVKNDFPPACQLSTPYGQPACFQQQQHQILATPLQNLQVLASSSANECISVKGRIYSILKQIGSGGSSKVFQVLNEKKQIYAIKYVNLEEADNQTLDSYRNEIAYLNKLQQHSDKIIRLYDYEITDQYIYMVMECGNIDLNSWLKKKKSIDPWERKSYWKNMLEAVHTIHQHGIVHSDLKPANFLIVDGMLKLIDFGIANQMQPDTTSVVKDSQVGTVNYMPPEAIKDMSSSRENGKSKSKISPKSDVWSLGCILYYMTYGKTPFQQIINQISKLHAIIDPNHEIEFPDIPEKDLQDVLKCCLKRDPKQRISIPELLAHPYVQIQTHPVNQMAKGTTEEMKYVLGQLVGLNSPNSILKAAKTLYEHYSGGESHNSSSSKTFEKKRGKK

[15] = test system: T6, Receptor-type tyrosine-protein kinase FLT3 (Homo sapiens), P36888 [D835Y]; settings: at 1 µM
T6 sequence (whole entry): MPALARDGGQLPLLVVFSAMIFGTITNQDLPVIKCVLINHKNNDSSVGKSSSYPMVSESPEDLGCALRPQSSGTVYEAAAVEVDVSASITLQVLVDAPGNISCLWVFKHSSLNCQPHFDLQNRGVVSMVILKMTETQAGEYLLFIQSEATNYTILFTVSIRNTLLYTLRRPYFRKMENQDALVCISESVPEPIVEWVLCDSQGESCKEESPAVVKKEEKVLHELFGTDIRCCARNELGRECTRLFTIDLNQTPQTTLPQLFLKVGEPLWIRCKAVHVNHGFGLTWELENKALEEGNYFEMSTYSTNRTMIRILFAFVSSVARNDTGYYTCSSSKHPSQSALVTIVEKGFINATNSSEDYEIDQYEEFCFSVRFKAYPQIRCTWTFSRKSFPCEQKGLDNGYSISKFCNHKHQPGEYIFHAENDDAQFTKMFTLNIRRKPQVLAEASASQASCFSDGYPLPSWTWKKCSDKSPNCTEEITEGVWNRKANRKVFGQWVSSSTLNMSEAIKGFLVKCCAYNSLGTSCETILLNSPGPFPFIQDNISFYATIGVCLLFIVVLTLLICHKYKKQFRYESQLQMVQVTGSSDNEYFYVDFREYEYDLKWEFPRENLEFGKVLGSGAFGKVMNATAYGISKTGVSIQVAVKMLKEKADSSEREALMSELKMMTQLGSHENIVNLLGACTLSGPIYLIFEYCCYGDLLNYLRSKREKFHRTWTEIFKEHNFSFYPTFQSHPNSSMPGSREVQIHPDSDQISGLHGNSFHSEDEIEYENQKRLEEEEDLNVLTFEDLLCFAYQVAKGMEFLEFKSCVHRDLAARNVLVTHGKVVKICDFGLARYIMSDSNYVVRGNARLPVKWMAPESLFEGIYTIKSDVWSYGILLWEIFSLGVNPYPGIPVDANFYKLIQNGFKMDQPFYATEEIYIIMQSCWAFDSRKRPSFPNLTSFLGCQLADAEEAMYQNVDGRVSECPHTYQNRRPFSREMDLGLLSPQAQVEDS

[16] = molecular target: Vascular endothelial growth factor receptor 3 (Homo sapiens) (UniProt P35916); settings: at 0.1 µM
[17] = molecular target: Vascular endothelial growth factor receptor 3 (Homo sapiens) (UniProt P35916); settings: at 1 µM
[18] = molecular target: Macrophage colony-stimulating factor 1 receptor (Homo sapiens) (UniProt P07333); settings: at 0.1 µM
[19] = molecular target: Macrophage colony-stimulating factor 1 receptor (Homo sapiens) (UniProt P07333); settings: at 1 µM
[20] = molecular target: Tyrosine-protein kinase Fyn (Homo sapiens) (UniProt P06241); settings: at 0.1 µM
Tyrosine-protein kinase Fyn (Homo sapiens), sequence (P06241 2-537 limits assumed): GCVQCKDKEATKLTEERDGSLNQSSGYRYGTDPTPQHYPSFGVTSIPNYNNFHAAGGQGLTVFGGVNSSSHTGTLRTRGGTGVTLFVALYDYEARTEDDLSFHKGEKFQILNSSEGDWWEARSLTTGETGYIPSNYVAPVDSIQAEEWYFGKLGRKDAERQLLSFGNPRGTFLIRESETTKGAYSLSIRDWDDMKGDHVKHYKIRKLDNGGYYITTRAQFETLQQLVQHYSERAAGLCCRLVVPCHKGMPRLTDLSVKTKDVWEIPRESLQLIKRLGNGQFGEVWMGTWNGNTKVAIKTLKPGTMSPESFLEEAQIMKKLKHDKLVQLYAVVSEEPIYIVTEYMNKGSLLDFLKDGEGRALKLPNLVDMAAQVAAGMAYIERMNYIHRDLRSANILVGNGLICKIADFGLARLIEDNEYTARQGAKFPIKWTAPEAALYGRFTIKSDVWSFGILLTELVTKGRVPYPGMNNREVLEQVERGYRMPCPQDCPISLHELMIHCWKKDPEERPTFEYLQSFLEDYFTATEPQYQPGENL

Vascular endothelial growth factor receptor 3 (Homo sapiens), sequence (P35916 whole entry): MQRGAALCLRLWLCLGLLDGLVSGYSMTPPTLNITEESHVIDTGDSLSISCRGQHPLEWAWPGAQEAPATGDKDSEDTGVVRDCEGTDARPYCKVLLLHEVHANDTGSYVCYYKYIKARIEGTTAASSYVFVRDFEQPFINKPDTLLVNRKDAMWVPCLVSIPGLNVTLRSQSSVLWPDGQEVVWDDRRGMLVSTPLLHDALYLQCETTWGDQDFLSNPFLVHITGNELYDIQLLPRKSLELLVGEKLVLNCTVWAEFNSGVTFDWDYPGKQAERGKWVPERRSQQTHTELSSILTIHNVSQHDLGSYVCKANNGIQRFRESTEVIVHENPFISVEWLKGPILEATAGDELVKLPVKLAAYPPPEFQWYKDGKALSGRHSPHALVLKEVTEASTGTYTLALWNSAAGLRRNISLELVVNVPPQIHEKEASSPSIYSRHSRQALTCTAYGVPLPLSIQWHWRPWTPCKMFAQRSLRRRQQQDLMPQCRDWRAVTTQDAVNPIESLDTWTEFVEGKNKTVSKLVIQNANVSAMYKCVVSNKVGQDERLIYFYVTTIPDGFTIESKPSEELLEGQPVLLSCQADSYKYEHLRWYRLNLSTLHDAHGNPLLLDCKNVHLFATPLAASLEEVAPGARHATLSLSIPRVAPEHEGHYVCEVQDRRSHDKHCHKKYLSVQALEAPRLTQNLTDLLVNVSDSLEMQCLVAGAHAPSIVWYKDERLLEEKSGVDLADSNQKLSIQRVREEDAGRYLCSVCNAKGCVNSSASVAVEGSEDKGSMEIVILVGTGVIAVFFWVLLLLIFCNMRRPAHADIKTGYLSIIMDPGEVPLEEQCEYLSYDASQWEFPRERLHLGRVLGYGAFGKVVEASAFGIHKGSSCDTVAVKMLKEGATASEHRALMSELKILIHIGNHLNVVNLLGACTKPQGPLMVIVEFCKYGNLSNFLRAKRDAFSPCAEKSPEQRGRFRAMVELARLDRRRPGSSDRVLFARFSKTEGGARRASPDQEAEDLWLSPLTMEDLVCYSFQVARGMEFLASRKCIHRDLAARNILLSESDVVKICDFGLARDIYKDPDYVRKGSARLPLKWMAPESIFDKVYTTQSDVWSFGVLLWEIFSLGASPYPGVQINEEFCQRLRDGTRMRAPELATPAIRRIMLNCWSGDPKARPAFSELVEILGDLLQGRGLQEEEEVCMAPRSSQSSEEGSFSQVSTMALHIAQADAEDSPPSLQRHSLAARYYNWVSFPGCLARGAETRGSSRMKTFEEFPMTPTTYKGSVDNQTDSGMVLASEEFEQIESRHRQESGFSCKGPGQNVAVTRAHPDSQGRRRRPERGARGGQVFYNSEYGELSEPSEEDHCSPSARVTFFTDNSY
Serine/threonine-protein kinase Nek7 (Homo sapiens), sequence (Q8TDX7 whole entry, looked up): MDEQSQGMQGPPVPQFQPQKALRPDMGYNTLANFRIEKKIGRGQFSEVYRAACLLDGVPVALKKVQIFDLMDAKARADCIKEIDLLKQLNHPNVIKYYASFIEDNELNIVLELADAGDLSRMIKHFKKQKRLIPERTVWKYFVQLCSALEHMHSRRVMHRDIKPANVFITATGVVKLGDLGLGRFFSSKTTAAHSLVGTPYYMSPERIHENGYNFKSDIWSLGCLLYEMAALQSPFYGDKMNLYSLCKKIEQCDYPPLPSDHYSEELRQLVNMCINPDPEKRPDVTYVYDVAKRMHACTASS
Serine/threonine-protein kinase Nek6 (Homo sapiens), sequence (Q9HC98 whole entry): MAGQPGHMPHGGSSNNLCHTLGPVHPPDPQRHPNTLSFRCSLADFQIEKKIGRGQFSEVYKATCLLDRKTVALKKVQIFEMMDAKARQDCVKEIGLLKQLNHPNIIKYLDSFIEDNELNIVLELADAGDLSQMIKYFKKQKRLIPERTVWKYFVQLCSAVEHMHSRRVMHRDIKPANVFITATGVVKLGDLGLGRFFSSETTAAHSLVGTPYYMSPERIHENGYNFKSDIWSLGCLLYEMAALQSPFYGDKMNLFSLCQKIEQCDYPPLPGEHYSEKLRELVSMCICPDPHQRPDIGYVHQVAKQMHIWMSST
Macrophage colony-stimulating factor 1 receptor (Homo sapiens), sequence (P07333 whole entry): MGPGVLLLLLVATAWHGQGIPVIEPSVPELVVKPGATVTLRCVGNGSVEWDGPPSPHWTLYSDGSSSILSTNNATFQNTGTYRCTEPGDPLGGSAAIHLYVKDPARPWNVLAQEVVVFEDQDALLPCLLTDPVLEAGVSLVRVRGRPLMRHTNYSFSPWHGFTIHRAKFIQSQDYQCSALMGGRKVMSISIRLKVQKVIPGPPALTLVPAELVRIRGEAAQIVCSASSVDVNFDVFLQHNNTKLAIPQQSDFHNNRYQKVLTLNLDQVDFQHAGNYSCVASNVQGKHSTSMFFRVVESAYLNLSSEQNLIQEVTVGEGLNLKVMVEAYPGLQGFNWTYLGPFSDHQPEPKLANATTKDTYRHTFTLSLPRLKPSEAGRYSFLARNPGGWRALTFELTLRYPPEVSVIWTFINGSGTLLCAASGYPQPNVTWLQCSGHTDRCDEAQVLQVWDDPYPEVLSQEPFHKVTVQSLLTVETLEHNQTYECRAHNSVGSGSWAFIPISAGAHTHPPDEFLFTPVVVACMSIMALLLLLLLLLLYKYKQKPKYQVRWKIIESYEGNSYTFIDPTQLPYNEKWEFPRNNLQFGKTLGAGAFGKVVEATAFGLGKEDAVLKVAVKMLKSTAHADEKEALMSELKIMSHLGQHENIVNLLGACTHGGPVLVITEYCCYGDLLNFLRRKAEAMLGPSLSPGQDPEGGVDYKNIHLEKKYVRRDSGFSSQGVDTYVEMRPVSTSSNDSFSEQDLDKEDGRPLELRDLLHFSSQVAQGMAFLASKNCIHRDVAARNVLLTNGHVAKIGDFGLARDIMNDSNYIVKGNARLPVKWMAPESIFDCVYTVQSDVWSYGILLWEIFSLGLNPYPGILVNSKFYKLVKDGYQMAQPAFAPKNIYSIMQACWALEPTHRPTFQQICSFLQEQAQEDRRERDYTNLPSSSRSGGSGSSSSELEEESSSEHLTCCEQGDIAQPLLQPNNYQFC
Serine/threonine-protein kinase PLK1 (Homo sapiens), sequence (P53350 whole entry): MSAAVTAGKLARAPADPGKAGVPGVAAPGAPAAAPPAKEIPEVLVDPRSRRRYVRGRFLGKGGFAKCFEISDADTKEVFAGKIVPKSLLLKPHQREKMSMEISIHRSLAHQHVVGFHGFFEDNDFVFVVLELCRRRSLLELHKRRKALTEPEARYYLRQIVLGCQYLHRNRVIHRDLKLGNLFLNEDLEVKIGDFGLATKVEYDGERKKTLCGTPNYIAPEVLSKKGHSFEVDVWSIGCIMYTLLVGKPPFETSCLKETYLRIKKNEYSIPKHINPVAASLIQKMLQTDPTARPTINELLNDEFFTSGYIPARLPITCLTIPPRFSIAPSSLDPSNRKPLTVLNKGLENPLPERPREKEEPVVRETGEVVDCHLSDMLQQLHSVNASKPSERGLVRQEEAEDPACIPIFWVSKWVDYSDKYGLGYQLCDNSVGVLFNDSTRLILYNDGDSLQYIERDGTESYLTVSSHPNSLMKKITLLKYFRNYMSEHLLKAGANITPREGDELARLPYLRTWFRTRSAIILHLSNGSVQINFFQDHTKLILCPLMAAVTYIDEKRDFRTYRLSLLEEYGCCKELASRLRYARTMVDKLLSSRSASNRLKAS

Row | Structure (SMILES) | inhibition [1] | inhibition [2] | inhibition [3] | inhibition [4] | inhibition [5] | inhibition [6] | inhibition [7] | inhibition [8] | inhibition [9] | inhibition [10] | inhibition [11] | inhibition [12] | inhibition [13] | inhibition [14] | inhibition [15] | inhibition [16] | inhibition [17] | inhibition [18] | inhibition [19] | inhibition [20]
1 | Cn1c(-c2nonc2N)nc2cnccc21 | 6.44% | 1.82% | 3.22% | 4.27% | 3.27% | 3.89% | -0.49% | 3.76% | 3.15% | 12.2% | 10.4% | 4.28% | 5.16% | 5.36% | 6.27% | 2.31% | -0.12% | -0.13% | 4.58% | 1.61%
2 | c1ccc(-c2n[nH]cc2-c2ccnc(-c3ccc(OCCn4ccnc4)cc3)c2)nc1 | 2.18% | 0.35% | 2.46% | 0.51% | 1.73% | 0.49% | 4.21% | 2.27% | 2.32% | 2.13% | 2.33% | 1.2% | 2.17% | 3.26% | 5.27% | 5.33% | 16.4% | 2.61% | 11.8% | 2.86%
